PubChem BioAssay AID1012 (Sanford-Burnham Center for Chemical Genomics, 2008)
About 520 (0.26%) of roughly 200,000 compounds were called active. For the sample, actives were picked, then their nearest neighbours and some compounds at random. Values without a mark were called inactive.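 The calls were made as follows: active = tissue-nonspecific alkaline phosphatase inhibition above about 50% at 20 µM in the single-dose screen (limit read from the data); inactive = the rest.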

molecular target: Alkaline phosphatase, tissue-nonspecific isozyme (Homo sapiens) (UniProt P05186); assay: human TNAP enzyme inhibitors, primary screen, biochemical, luminescent, no phosphate acceptor, uHTS (AID 1012); details: purified TNAP, CDP-star luminescence, 30 min; at 20 µM; hits give high values;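 also: 0% = DMSO negative control and 100% = EDTA positive control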
Sequence (P05186 whole entry, looked up): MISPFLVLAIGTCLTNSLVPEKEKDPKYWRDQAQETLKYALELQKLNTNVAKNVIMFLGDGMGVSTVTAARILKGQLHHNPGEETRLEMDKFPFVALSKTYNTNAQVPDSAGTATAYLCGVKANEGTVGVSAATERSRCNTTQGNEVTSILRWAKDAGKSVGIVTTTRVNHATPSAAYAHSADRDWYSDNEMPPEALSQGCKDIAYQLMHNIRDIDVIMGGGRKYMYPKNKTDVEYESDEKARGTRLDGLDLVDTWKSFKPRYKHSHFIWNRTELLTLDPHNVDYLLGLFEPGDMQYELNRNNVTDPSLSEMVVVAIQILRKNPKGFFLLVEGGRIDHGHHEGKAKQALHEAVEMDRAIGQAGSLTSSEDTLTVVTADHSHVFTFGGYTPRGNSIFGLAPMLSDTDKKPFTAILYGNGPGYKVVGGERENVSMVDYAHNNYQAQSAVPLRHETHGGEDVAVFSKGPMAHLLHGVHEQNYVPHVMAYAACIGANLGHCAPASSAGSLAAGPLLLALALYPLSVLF

SMILES	inhibition
CCC(=NCc1ccco1)c1c(O)n(Cc2ccccc2)c(=O)[nH]c1=O	-5.5%
O=C(NCC(c1cccnc1)N1CCN(c2ccccc2)CC1)Oc1ccccc1 (stereo not given)	-8.6%
CN(C)CCCN=Cc1c(O)n(Cc2ccco2)c(=O)[nH]c1=O	-20.3%
O=C(N/N=C/c1c(O)n(Cc2ccccc2)c(=O)[nH]c1=O)c1ccccc1	94.3% (active)
O=C(OCCN1CCOCC1)C1(c2ccccc2)CCCC1	-3%
